Compounds with a hit are over-represented: about 3.1% of the library has one in this group of screens.
PLK1 PBD inh = blocks phosphopeptide binding to human PLK1 polo-box domain; P53350; Plk1 PBD binding of FITC phosphopeptide, fluorescence polarization; Potency, µM, without a hit: max response, negative = inhibition, usual class: inhibitors; 2.8% of 360,000 active; note: potency is the fitted concentration of half-maximal effect; series mostly up to about 57 µM; % is set by controls: 0 for no effect and ±100 for the full control effect; nearly all actives have a fitted effect of over 65% in size
PTAP TSG101 blk = blocks PTAP/TSG101 interaction to inhibit HIV-1 budding. Q99816. Fluorescence polarization, FITC-PTAP peptide / Tsg101 binding. Potency, µM (series often up to 115 µM), inactives show at the top dose activity change, negative = inhibition, usual class: inhibitors. 340,000 tested, under 10 active; active = well fitted inhibition curve with a large enough effect in the main read-out, with a control signal flat, not every such curve was filed as active; inconclusive = small, poorly fitted or top-dose-only effect, or effect the other way, or a change in a side signal; inactive = no such curve, though single readings can be large or run the other way; note: potency is the fitted concentration of half-maximal effect; % of control where 0% means no effect
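Steps: Tsg101 binding domain dispensed (10 uM final), compounds pinned in DMSO, FITC-labeled PTAP-motif peptide added (50 nM final); after 20 min binding at room temperature, polarization measured.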
VDR inh = inhibitors of human vitamin D receptor; P11473; VDR-SRC2-3 peptide fluorescence polarization, 2 h; Potency, µM, without a hit: max response, negative = inhibition, most hits filed as inhibitors; 0.93% of 400,000 active; AID 504847; note: potency is the fitted concentration of half-maximal effect; % is set by controls: 0 for no effect and ±100 for the full control effect
Target sequence (P11473 whole entry, looked up): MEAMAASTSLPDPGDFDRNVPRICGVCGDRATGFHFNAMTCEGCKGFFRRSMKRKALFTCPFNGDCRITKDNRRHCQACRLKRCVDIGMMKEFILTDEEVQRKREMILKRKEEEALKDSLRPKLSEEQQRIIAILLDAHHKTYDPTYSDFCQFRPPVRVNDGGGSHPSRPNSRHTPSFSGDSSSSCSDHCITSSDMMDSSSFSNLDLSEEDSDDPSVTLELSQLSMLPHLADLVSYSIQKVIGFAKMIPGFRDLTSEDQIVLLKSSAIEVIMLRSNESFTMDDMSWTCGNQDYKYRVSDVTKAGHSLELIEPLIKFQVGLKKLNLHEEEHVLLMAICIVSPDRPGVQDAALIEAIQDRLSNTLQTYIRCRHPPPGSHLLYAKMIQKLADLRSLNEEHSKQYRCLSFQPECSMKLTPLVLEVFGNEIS
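FP read-out; VDR + SRC2-3 coactivator peptide; 23 nl compound by pintool; 2 h RT incubation; reagents held at 4 deg C, protected from light.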
TSHR antag = antagonists of human thyroid stimulating hormone receptor | AID 504810 | 0.2% of 330,000 active | activity change, negative = inhibition, % at 11.5 µM | P16473 | TSHR-expressing cells, TSH-stimulated cAMP HTRF, 2 h; stronger effect = lower value;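 active = activity change below a set negative limit, meaning inhibition stronger than a set level, cut at about -70% in these data; inconclusive = activity change between two set negative limits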; note: % is set by controls: 0 for no effect and ±100 for the full control effect
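Cell-based HTRF cAMP assay; TSHR cells + compound, TSH EC80 (4nM final), 2 h, 37 deg C. Lysis with anti-cAMP cryptate and cAMP-d2, 30 min RT, read 665/620 nm.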
uPA surface inh = inhibitors of cell surface uPA generation | 0.31% of 330,000 active | Potency, µM (highest dose often 38.3 µM), for inactives: top-dose activity change, negative = inhibition, hits mostly inhibitors | AID 540303 | cell surface uPA generation assay, qHTS; active = well fitted inhibition curve with a large enough effect; inconclusive = small, poorly fitted or top-dose-only effect; inactive = no such curve, though single readings can be large or run the other way; tested in mouse RAW 264.7 cells; note: potency is the fitted concentration of half-maximal effect; % is set by controls: 0 for no effect and ±100 for the full control effect; nearly all actives have a fitted effect of over 55% in size
VDR confirm = inhibits human vitamin D receptor, primary hit validation | shares compounds with VDR inh | VDR-coactivator inhibition assay, qHTS confirmation | Potency, µM, actives largely listed as inhibitors | 89% of 840 active | AID 602199; note: potency is the fitted concentration of half-maximal effect
VDR FP fluor = confirmation of human VDR-coactivator binding inhibitors, fluorescein label; shares compounds with VDR inh; VDR-coactivator binding, fluorescein fluorescence polarization; Potency, µM (highest dose often 57.1 µM), without a hit: at the highest dose activity change, negative = inhibition, most hits filed as inhibitors; AID 602200; 48% of 840 active; note: potency is the fitted concentration of half-maximal effect
VDR bla reporter = confirmation of human vitamin D receptor inhibitors in reporter cells; 23% of 840 active; shares compounds with VDR inh; VDR beta-lactamase reporter cells, FRET ratio; cells co-treated with VDR agonist LG190178; AID 602202; Potency, µM (highest dose often 46.1 µM), inactives show at the top dose activity change, negative = inhibition, most hits filed as inhibitors; note: potency is the fitted concentration of half-maximal effect; % is set by controls: 0 for no effect and ±100 for the full control effect
VDR cytotox = counter-screen for vitamin D receptor inhibitors: cytotoxicity; shares compounds with VDR inh; cytotoxicity counter-screen, cell viability, qHTS; Potency, µM (series often up to 48.3 µM), for the others: at the top dose activity change, negative = cytotoxicity, usual class: cytotoxic; 18% of 840 active; AID 602204;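 note: potency is the fitted concentration of half-maximal effect; plate controls were DMSO for no effect and high-concentration cycloheximide for full effect; nearly all actives have a fitted effect of over 75% in size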
An asterisk follows results filed as active. Unless noted, calls come from the whole dose curve; as a rule, active = well fitted curve in the direction sought with a large enough effect; inconclusive = small, poorly fitted or top-dose-only effect, or another doubt; inactive = no such curve, though single readings can be large; an effect the other way counts as inactive or inconclusive.

Results for Cc1cccc(NC(=O)CSc2nc(-c3ccccc3)cc(=O)[nH]2)c1C ?
VDR inh: -4.4%

What do the screens show for `Cc1csc2nc(-c3cccc(NC(=O)c4ccc(S(N)(=O)=O)cc4)c3)cn12`?
VDR inh: -1.4%

What do the screens show for `COc1cc(NC(=O)CC2C(=O)N(c3cccc(C)c3)C(=O)N2Cc2cccs2)cc(OC)c1` (centres undefined)?
VDR inh: 9.0%

What do the screens show for `Clc1ccc(C[n+]2csc3ccccc32)cc1`?
PLK1 PBD inh: 26.7µM*; PTAP TSG101 blk: -0.5%; VDR inh: 50.1µM*; TSHR antag: -6.8; uPA surface inh: -7.1%; VDR confirm: 15*; VDR FP fluor: inconclusive; VDR bla reporter: 19.3%; VDR cytotox: 3.8%

Results for Cc1ccc(NC(=O)CC2Oc3ccccc3NC2=O)cc1C (centres undefined) ?
VDR inh: -24.9%

What do the screens show for `O=C(O)c1cc(S(=O)(=O)Nc2ccc3cn[nH]c3c2)ccc1Cl`?
PLK1 PBD inh: -2.7%; PTAP TSG101 blk: 2.8%; VDR inh: -16.7%; TSHR antag: -1.5; uPA surface inh: -1.2%

What do the screens show for `CCCS(=O)(=O)NC(=O)C1(C)CCCN(C(=O)c2cccnc2Oc2ccccc2)C1` (centres undefined)?
PLK1 PBD inh: -1.9%

How did CCc1nnc2c(N(C)S(=O)(=O)c3ccc(C)cc3)nc3ccccc3n12 do in these assays?
PLK1 PBD inh: -0.9%; PTAP TSG101 blk: -6.7%; VDR inh: 10.4%; TSHR antag: 2.8; uPA surface inh: -0.3%

Results for O=C(/C=C/c1ccccc1Cl)c1cccnc1 ?
PLK1 PBD inh: inconclusive; PTAP TSG101 blk: -1.4%; VDR inh: 44.7µM*; TSHR antag: -18.5; uPA surface inh: -14.8%; VDR confirm: 6.7*; VDR FP fluor: inconclusive; VDR bla reporter: inconclusive; VDR cytotox: inconclusive

How did O=C(NNc1cc(Cl)cc(Cl)c1)c1sccc1Cl do in these assays?
VDR inh: 7.7%

What do the screens show for `COc1ccccc1CNc1cc(-c2ccoc2)ncn1`?
VDR inh: 15.8µM*; VDR confirm: inconclusive; VDR FP fluor: -5.0%; VDR bla reporter: 4.8%; VDR cytotox: 9.7%

How did C[Si](C)(C)O[Si](C)(C)C do in these assays?
VDR inh: 5.4%

Results for N#Cc1c(C#N)c(-c2ccccc2)n(-c2ccc(C(=O)O)cc2)c1N ?
PLK1 PBD inh: -4.6%; PTAP TSG101 blk: -25.8%; VDR inh: 12.5%; TSHR antag: 0.6; uPA surface inh: -18.4%

Results for CCn1ccnc1CN(C)Cc1cn[nH]c1-c1ccc(OC)c(F)c1 ?
PLK1 PBD inh: -13.7%; PTAP TSG101 blk: 4.4%; VDR inh: -6.4%; TSHR antag: 0.5; uPA surface inh: 0.0%

Results for O=C(O)CSc1cc(NS(=O)(=O)c2cccc([N+](=O)[O-])c2)c2ccccc2c1O ?
PLK1 PBD inh: 1.5µM*; PTAP TSG101 blk: -7.6%; VDR inh: inconclusive; TSHR antag: 9.2; uPA surface inh: -6.2%; VDR confirm: 5.01*; VDR FP fluor: 2.51µM*; VDR bla reporter: inconclusive; VDR cytotox: inconclusive

How did N#Cc1c(Nc2ccc(Cl)cc2)s[nH]c1=O do in these assays?
PLK1 PBD inh: inconclusive; PTAP TSG101 blk: -5.6%; VDR inh: 10µM*; TSHR antag: 17.9; uPA surface inh: -1.9%; VDR confirm: 7.52*; VDR FP fluor: inconclusive; VDR bla reporter: 1.7%; VDR cytotox: -14.3%

What do the screens show for `CCSc1nnc(NC(=O)c2nc(S(=O)(=O)Cc3ccc(F)cc3)ncc2Cl)s1`?
PLK1 PBD inh: inconclusive; PTAP TSG101 blk: -2.7%; VDR inh: inconclusive; TSHR antag: -40.4; uPA surface inh: -2.6%; VDR confirm: 2.82*; VDR FP fluor: 3.55µM*; VDR bla reporter: 16.4µM*; VDR cytotox: 18.9µM*

What do the screens show for `CCOC(=O)COc1ccc(Br)cc1/C=C/c1[nH]c(=O)[nH]c(=O)c1[N+](=O)[O-]`?
PLK1 PBD inh: -28.1%; PTAP TSG101 blk: -14.1%; VDR inh: 14.1µM*; TSHR antag: -40.2; uPA surface inh: -3.7%; VDR confirm: 3.77*; VDR FP fluor: inconclusive; VDR bla reporter: -29.8%; VDR cytotox: inconclusive

Results for CCc1noc(-c2ccc(N3CCCCC3C)c([N+](=O)[O-])c2)n1 (centres undefined) ?
VDR inh: 13.9%

How did CCOc1cc(/C=C2\CN(C)C/C(=C\c3ccc(O)c(OCC)c3)C2=O)ccc1O do in these assays?
PLK1 PBD inh: -9.3%; PTAP TSG101 blk: -2.6%; VDR inh: inconclusive; TSHR antag: -19.2; uPA surface inh: -15.5%; VDR confirm: 17.8*; VDR FP fluor: inconclusive; VDR bla reporter: 2.91µM*; VDR cytotox: 26.7µM*

Results for COc1ccccc1Cn1cc(C(=O)c2ccc(C)cc2)c(=O)c2cc(F)cc(F)c21 ?
VDR inh: -3.1%

What do the screens show for `CCCOc1ccc(C(=O)CCNC(Cc2c[nH]c3ccccc23)C(=O)O)cc1` (centres undefined)?
PLK1 PBD inh: 5.32µM*; PTAP TSG101 blk: -5.8%; VDR inh: 44.7µM*; TSHR antag: 0.1; uPA surface inh: 1.4%; VDR confirm: 18.9*; VDR FP fluor: inconclusive; VDR bla reporter: 12.2%; VDR cytotox: inconclusive

How did N[C@H](C(=O)O)c1ccc(C(=O)O)cc1 do in these assays?
VDR inh: 5.4%

Results for Cn1c(N2CCN(C(=O)NCc3ccccc3)CC2)nc2ccccc21 ?
PLK1 PBD inh: -7.2%; PTAP TSG101 blk: -7.3%; VDR inh: 3.1%; TSHR antag: 11.1; uPA surface inh: 1.7%

How did CCOC(=O)c1c2c(n(-c3ccc(OC)cc3)c1C)C(=O)C(=O)c1ccccc1-2 do in these assays?
PLK1 PBD inh: inconclusive; PTAP TSG101 blk: -4.1%; VDR inh: 17.8µM*; uPA surface inh: -10.5%; VDR confirm: 11.9*; VDR FP fluor: 11.2µM*; VDR bla reporter: 5.8µM*; VDR cytotox: 6.31µM*
